# In publication PMC4336329 (PLoS ONE, 2015):
# Among all 310,000 compounds or so, about 2,200 (0.71%) showed an effect of 50% or more. The effect is printed as a negative number. The list comes from a sample in which strong results are over-represented; it also holds similar structures and randomly drawn compounds.
# Target: human ether-à-go-go-related gene (hERG) potassium channel (human, UniProt Q12809)
# Assay: primary screen, population patch clamp on CHO cells stably expressing hERG; higher = less effect of the substance
# Sequence of human ether-à-go-go-related gene (hERG) potassium channel (Q12809 whole entry, looked up): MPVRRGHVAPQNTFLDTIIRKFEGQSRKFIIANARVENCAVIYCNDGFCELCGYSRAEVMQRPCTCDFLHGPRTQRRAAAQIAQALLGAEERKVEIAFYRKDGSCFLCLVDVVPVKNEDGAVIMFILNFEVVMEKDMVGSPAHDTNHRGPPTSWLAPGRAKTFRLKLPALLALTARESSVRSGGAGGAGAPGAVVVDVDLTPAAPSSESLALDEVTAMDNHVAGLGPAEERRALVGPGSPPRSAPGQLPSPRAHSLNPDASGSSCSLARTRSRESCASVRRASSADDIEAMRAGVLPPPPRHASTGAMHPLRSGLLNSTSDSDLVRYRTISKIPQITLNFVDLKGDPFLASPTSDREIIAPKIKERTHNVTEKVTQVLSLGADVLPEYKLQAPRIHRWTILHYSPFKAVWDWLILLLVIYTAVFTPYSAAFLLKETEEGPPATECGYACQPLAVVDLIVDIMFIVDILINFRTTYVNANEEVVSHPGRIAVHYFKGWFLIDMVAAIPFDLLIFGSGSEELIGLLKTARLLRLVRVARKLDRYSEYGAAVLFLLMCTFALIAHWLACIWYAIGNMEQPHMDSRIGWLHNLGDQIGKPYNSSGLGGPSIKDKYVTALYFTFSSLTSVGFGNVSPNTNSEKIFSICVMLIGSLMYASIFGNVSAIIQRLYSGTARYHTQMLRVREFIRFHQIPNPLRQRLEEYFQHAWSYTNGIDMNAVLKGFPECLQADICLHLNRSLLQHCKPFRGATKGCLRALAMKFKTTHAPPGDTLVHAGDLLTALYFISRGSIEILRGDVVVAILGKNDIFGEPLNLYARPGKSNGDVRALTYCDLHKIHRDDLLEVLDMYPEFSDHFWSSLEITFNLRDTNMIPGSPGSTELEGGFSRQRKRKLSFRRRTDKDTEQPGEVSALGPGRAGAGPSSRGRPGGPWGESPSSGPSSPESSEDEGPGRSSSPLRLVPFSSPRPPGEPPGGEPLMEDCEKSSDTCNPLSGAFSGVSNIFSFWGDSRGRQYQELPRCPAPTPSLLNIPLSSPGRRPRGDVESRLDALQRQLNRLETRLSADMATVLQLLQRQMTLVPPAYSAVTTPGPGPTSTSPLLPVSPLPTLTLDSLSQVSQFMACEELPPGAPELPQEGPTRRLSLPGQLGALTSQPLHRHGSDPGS
row,SMILES,"hERG current change (%, negative = inhibition) at 1uM [%]"
1,COc1ccc(C)cc1C1=Nc2ccccc2C1(C)C,13.4
2,Nc1nc(N2CCCCC2)nc(N2CCCCC2)n1,-78.5
3,O=C(N/N=C/c1ccc2c(c1)OCO2)c1ccc(COCC(F)(F)C(F)F)cc1,9.11
4,CCN(CC)CCNC(=O)c1ccc(NC(=O)c2ccc(Cl)c(S(=O)(=O)N3CCCCCC3)c2)cc1.Cl,1.9
5,O=C(NC1CCN(Cc2ccccc2)CC1)C1CCN(S(=O)(=O)c2ccc(Cl)cc2)CC1,-16.9
6,CCCCCCCC(=O)NNC(=O)c1c(O)c2ccccc2[nH]c1=O,9.8
7,Cc1c(Cl)c([N+](=O)[O-])nn1CCCC(=O)Nc1cc(Cl)ccc1Cl,-10.9
8,NC(=O)c1ccccc1NC(=O)CN1CCCCCC1,13.4
9,N#CCCn1cc(C(=O)Nc2ccc(C(=O)O)cc2)c(-c2ccc([N+](=O)[O-])cc2)n1,16
10,O=C(CSc1nnc(-c2ccccc2Br)o1)Nc1nncs1,-63.5
11,COc1ccccc1C(=O)N/C(=C/c1ccc(Br)cc1)C(=O)NCCO,1.21
12,CCCCCCOC(=O)C[N+](C)(C)CCOC1CC2CCC1(C)C2(C)C.[Cl-] (stereo not shown),-69
13,CCCCCCN1C=CC=C/C1=C/C=C(C#N)C#N,-26.6
14,COc1nccc(-c2ccc(F)cc2)c1C#N,16.9
15,O=C(Nc1cccc(Cl)c1)NC1CCS(=O)(=O)C1 (stereo not shown),12.9
16,COc1ccc(C(=O)N2CCN(C3CCC(c4ccccc4)CC3)CC2)cc1OC (stereo not shown),-60.4
17,CCCCC(=O)N1CCCC(c2nc3c(nnn3Cc3cc(C)ccc3C)c(=O)[nH]2)C1 (stereo not shown),3.86
18,Cc1ccccc1OCCN1CCC(Cc2ccccc2)CC1.O=C(O)C(=O)O,-10
19,CC(=O)NCCC(=O)N(C)CC1CCN(CCc2cccc(C(F)(F)F)c2)CC1,12.5
20,COc1cccc(CC2(CO)CCCN(Cc3ccccc3Cl)C2)c1 (stereo not shown),-12.5

row,SMILES,"hERG current change (%, negative = inhibition) at 1uM [%]"
1,Cc1ccc2c(c1)N(C(=O)CCC(=O)NCCCN1CCC(Cc3ccccc3)CC1)CCO2,-78.7
2,COc1cc(C(=O)N(CCc2ccccc2)C2=CC3CCC(C2)N3C)cc(OC)c1OC.Cl.O (stereo not shown),-13.5
3,CC(C1CC1)N(C(=O)NC1CCS(=O)(=O)C1)c1ccccc1 (stereo not shown),6.55
4,Cl.N=c1n(CCN2CCCC2)c2ccccc2n1CC(O)c1ccc(Cl)c(Cl)c1 (stereo not shown),-33.2
5,COCCNC(=O)CSc1nc2ccccc2c(=O)n1CCC(=O)N1CCN(c2ccccc2)CC1,6.84
6,COc1ccc(C(=O)Oc2ccc(F)cc2C(=O)/C=C/c2ccc(OC)c(OC)c2)cc1,0.79
7,O=C(CCc1ccccc1)Nc1cc2c3c(c1)CCC(=O)N3CCC2,-1.85
8,Cc1ccc(-n2ncc3c2CC(C)(C)CC3NC(=O)c2ccncc2)cc1 (stereo not shown),-48.8
9,Cc1csc2ncnc(NC3CCN(Cc4ccccc4)CC3)c12,-35.4
10,O=C(C1CCN(C2CC(=O)N(c3ccc(Cl)cc3)C2=O)CC1)N1CCOCC1 (stereo not shown),2.01
11,O=C(CSc1nnnn1-c1ccccc1)NCC1(N2CCCCC2)CCCCC1,-23.9
12,O=C(OCC(=O)N1CCCC1=O)c1ccc(F)c(S(=O)(=O)N2CCOCC2)c1,-4.67
13,Br.CC(C)(C)c1ccc(CN2C3=NCCCN3c3ccccc32)cc1,-79.7
14,O=C(Nc1cnccn1)C1c2ccccc2Oc2ccccc21,0.161
15,CCOC(=O)C1=C[C@]2(CC)CCCN3CCc4c(n1c1ccccc41)[C@@H]32,-95.5
16,Cl.c1ccc(C(OCCN2CCNCC2)c2ccccc2)cc1,4.05
17,CCN(CC)S(=O)(=O)c1ccc(-n2cnc3cc(C)c(C)cc32)nc1,14.1
18,COC(=O)c1scc(C)c1S(=O)(=O)Nc1ccc(C)cc1,12.7
19,Cc1ccc(C(=O)Nc2nc3ccccc3n2CCN2CCCC2)cc1,-19.5
20,O=C(c1ccc(OC2CCN(Cc3ccc(C(F)(F)F)cc3)CC2)cc1)N1CCCCC1,6.84

row,SMILES,"hERG current change (%, negative = inhibition) at 1uM [%]"
1,O=C(O)CCN(CCC(=O)O)c1nnc(SCc2ccccc2)s1,11.7
2,CC(=O)Nc1ccc(N2CCC(C)CC2)c([N+](=O)[O-])c1,7.46
3,CC(C)n1c(=N)c(C(=O)NCCc2ccccc2)cc2c(=O)n3ccccc3nc21,-78.6
4,CCCNC(=O)CN(Cc1ccccc1F)S(=O)(=O)c1ccc(C)cc1,5.85
5,CCOc1ccc(C(C)=O)cc1CN1C(=O)NC2(CCCCCCC2)C1=O,-51.8
6,COCCn1c(SCC(=O)Nc2ccc(OC)cc2)nnc1-c1ccoc1C,12.2
7,COc1ccc(CC(=O)NCC2CCCN(Cc3cccc(C(F)(F)F)c3)C2)cc1 (stereo not shown),5.75
8,COc1ccc(-c2[nH]ncc2CN2CCN(c3ccccn3)CC2)c(OC)c1,2.51
9,CCC(CC)c1nnc(NC(=O)C23CC4CC(CC(NC(C)=O)(C4)C2)C3)s1,0.699
10,CSc1ccc(CN2CCC(Cc3ccccc3)CC2)cc1,-29.6
11,COc1ccc(C(=O)N2CCC(C(=O)Nc3ccc(OC)c(OC)c3)CC2)cc1,10.7
12,CN1/C(=C\C=O)C(C)(C)c2ccccc21,3.65
13,CC1(C)Cc2c(cnn2-c2cccc(F)c2)C(NC(=O)c2csnn2)C1 (stereo not shown),-85
14,COc1ccc(-n2ccnc(SCC(=O)NC3CCCC3)c2=O)cc1,-4.46
15,Cc1ccc(-c2cc(-c3ccc(C)cc3)[n+](-c3ccc(C(=O)O)cc3)c(-c3ccc(C)cc3)c2)cc1.[O-][Cl+3]([O-])([O-])[O-],17.7
16,Cn1c(N)c(C(=O)COc2ccc(Cl)cc2Cl)c(=O)n(C)c1=O,12.3
17,COc1cccc(Cn2c(-c3cccs3)noc2=O)c1,-8.06
18,Cc1cc(C(=O)CN2C(=O)c3ccccc3C2=O)c(C)n1Cc1cccs1,9.88
